Several values for one entry are separate records, joined by “and”; a condition that tells them apart may be missing. Identical values can stand only once. Hit rate of the full screen: of about 5,500 compounds, about 2,000 (36%) were called active. About 18% were inconclusive and are not listed. Rule as the data show it: active = normalized growth mostly below about 0.91 (no sharp cut-off); inconclusive = no clear call, values can overlap the other calls; inactive = mostly above about 0.92. Some of the results follow.
Assay: chemical genetic growth profiling, strain panel (AID 1159580);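 also: tested at 20 µM; growth read once vehicle control cultures reached saturation at 30 °C; 1 = growth at the plate median or of vehicle wells; lower values mean less growth of the strain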
Conditions: S. cerevisiae deletion strains, growth OD

Measured: normalized growth

CCCN(CCC)c1c([N+](=O)[O-])cc(C(F)(F)F)cc1[N+](=O)[O-]
inactive: locus YAL013W, strain DEP1, stronger effect = lower value 1.02 | locus YAL021C, strain ccr4, stronger effect = lower value 1 | locus YAL026C, strain drs2, stronger effect = lower value 0.999 | locus YAL030W, strain snc1, stronger effect = lower value 1 | locus YBL061C, strain skt5, stronger effect = lower value 1.01 | locus YBR009C, strain hhf1, stronger effect = lower value 0.995 | locus YBR021W, strain FUR4, stronger effect = lower value 1.03 | locus YBR023C, strain chs3, stronger effect = lower value 1.01 | locus YBR171W, strain sec66, stronger effect = lower value 0.985 | locus YBR229C, strain ROT2, stronger effect = lower value 1 | locus YBR231C, strain swc5, stronger effect = lower value 1.02 | locus YBR279W, strain paf1, stronger effect = lower value 1.01 | locus YCL011C, strain gbp2, stronger effect = lower value 0.97 | locus YCL016C, strain dcc1, stronger effect = lower value 1 | locus YCL029C, strain bik1, stronger effect = lower value 1.01 | locus YCL061C, strain MRC1, stronger effect = lower value 0.984 | locus YCL069W, strain vba3, stronger effect = lower value 0.977 | locus YCR088W, strain abp1, stronger effect = lower value 0.976 | locus YDL005C, strain med2, stronger effect = lower value 1.01 | locus YDL035C, strain GPR1, stronger effect = lower value 1.04 | locus YDL040C, strain nat1, stronger effect = lower value 1 | locus YDL074C, strain BRE1, stronger effect = lower value 1.04 | locus YDL101C, strain DUN1, stronger effect = lower value 0.997 | locus YDL134C, strain PPH21, stronger effect = lower value 0.995 | locus YDL185W, strain tfp1, stronger effect = lower value 1.02 | locus YDL192W, strain arf1, stronger effect = lower value 1.02 | locus YDR001C, strain nth1, stronger effect = lower value 0.981 | locus YDR069C, strain doa4, stronger effect = lower value 1.02 | locus YDR101C, strain arx1, stronger effect = lower value 1.01 | locus YDR137W, strain rgp1, stronger effect = lower value 0.957 | locus YDR150W, strain NUM1, stronger effect = lower value 1.02 | locus YDR159W, strain sac3, stronger effect = lower value 0.989 | locus YDR162C, strain NBP2, stronger effect = lower value 1 | locus YDR195W, strain ref2 0.987 | locus YDR297W, strain sur2, stronger effect = lower value 1 | locus YDR318W, strain mcm21, stronger effect = lower value 1.01 | locus YDR334W, strain swr1, stronger effect = lower value 0.994 | locus YDR335W, strain msn5, stronger effect = lower value 1.01 | locus YDR388W, stronger effect = lower value 1 | locus YDR392W, strain spt3, stronger effect = lower value 0.919 | locus YDR502C, strain sam2, stronger effect = lower value 1.02 | locus YEL003W, strain gim4, stronger effect = lower value 0.974 | locus YEL037C, strain rad23, stronger effect = lower value 0.988 | locus YEL061C, strain CIN8 (second series), stronger effect = lower value 0.981 | locus YEL061C, strain CIN8, stronger effect = lower value 1.01 | locus YER015W, strain faa2, stronger effect = lower value 1.01 | locus YER016W, strain bim1, stronger effect = lower value 1 | locus YER110C, stronger effect = lower value 1.01 | locus YER111C, strain swi4, stronger effect = lower value 0.98 | locus YER155C, strain BEM2 (second series), stronger effect = lower value 1 | locus YER155C, strain BEM2, stronger effect = lower value 1.01 | locus YER167W, strain BCK2, stronger effect = lower value 0.997 | locus YFR010W, strain ubp6, stronger effect = lower value 0.996 | locus YGL078C, strain dbp3, stronger effect = lower value 1.01 | locus YGL086W, strain mad1, stronger effect = lower value 1.01 | locus YGL167C, strain pmr1, stronger effect = lower value 1.01 | locus YGL173C, strain kem1, stronger effect = lower value 1.02 | locus YGL227W, strain vid30, stronger effect = lower value 0.982 | locus YGL240W, strain doc1, stronger effect = lower value 1.05 | locus YGL248W, strain PDE1, stronger effect = lower value 0.99 | locus YGL253W, strain hxk2, stronger effect = lower value 1.01 | locus YGR078C, strain PAC10, stronger effect = lower value 1.02 | locus YGR135W, strain pre9, stronger effect = lower value 1.02 | locus YGR229C, strain SMI1, stronger effect = lower value 1.01 | locus YGR252W, strain gcn5, stronger effect = lower value 1.05 | locus YHR013C, strain ard1, stronger effect = lower value 1.06 | locus YHR027C, strain rpn1, stronger effect = lower value 1.03 | locus YHR030C, strain SLT2, stronger effect = lower value 1.01 and 0.97 | locus YHR079C, strain IRE1 (second series), stronger effect = lower value 1.02 | locus YHR079C, strain IRE1, stronger effect = lower value 0.979 | locus YHR094C, strain hxt1, stronger effect = lower value 1.01 | locus YHR129C, strain ARP1, stronger effect = lower value 0.99 | locus YHR142W, strain chs7, stronger effect = lower value 0.975 | locus YHR200W, strain rpn10, stronger effect = lower value 1.01 | locus YIL066C, strain RNR3, stronger effect = lower value 1.02 | locus YIL073C, strain SPO22, stronger effect = lower value 1.04 | locus YIL125W, strain kgd1, stronger effect = lower value 1 | locus YIR030C, strain dcg1, stronger effect = lower value 1.01 | locus YJL092W, strain hpr5, stronger effect = lower value 0.976 | locus YJL095W, strain BCK1 (second series), stronger effect = lower value 1.01 | locus YJL095W, strain BCK1, stronger effect = lower value 0.99 and 0.98 | locus YJL115W, strain asf1, stronger effect = lower value 0.998 | locus YJL129C, strain trk1, stronger effect = lower value 0.96 | locus YJL134W, strain LCB3, stronger effect = lower value 1 | locus YJL154C, strain vps35, stronger effect = lower value 0.978 | locus YJL164C, strain tpk1, stronger effect = lower value 0.991 | locus YJL166W, strain qcr8, stronger effect = lower value 1.02 | locus YJL168C, strain set2, stronger effect = lower value 1.01 | locus YJL187C, strain SWE1 (second series), stronger effect = lower value 1.02 | locus YJL187C, strain SWE1, stronger effect = lower value 1.01 | locus YJR043C, strain POL32, stronger effect = lower value 1.01 | locus YJR066W, strain TOR1, stronger effect = lower value 0.914
